Test results reported in article PMC4336329 (PLoS ONE, 2015).
The campaign covered roughly 310,000 compounds. About 14,000 (4.5%) showed an effect of 50% or more. The effect is printed as a negative number. This excerpt belongs to a sample that is enriched for strong results.

These compounds were tested against human ether-à-go-go-related gene (hERG) potassium channel (human, UniProt Q12809) (assay: primary screen, population patch clamp on CHO cells stably expressing hERG; higher = less effect of the substance).
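Note: peak tail current of the secondary pulse compared with the same well before compound.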

Sequence of human ether-à-go-go-related gene (hERG) potassium channel (Q12809 whole entry, looked up): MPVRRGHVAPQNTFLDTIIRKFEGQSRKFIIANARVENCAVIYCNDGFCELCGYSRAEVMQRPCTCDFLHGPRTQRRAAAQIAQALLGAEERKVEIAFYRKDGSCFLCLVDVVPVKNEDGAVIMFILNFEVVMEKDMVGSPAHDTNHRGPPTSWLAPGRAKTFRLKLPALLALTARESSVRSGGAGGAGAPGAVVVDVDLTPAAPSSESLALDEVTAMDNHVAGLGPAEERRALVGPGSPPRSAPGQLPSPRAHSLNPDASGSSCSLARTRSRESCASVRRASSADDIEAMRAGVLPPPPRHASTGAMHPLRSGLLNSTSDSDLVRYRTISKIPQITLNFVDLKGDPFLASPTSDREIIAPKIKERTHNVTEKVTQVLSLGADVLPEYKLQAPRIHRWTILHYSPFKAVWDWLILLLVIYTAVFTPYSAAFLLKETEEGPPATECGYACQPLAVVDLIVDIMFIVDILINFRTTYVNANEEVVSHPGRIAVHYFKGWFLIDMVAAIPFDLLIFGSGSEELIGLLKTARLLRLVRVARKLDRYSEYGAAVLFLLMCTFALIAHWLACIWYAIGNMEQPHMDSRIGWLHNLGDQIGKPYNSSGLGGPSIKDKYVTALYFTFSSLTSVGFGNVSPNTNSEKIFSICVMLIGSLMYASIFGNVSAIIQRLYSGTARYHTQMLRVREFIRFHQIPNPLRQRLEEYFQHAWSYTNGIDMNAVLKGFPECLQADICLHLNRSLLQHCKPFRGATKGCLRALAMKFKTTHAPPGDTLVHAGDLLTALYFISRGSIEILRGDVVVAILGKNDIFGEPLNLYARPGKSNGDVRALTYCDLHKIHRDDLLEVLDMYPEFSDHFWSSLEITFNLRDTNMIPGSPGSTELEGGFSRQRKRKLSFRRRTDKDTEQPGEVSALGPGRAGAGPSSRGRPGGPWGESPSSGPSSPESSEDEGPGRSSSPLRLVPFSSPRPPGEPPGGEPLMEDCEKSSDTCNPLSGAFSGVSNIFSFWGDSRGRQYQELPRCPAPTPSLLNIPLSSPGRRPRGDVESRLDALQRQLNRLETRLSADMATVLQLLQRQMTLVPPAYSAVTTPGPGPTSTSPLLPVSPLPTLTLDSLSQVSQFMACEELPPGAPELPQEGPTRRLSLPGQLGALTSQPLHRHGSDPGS

Compound	hERG current change (%, negative = inhibition) at 10uM
COc1cccc(OCCOCCNCCO)c1	-6.7%
Cc1nnc(C)c2c(C)n(-c3ccc(Cl)c(N)c3)c(C)c12	-45%
Cc1onc(-c2c(Cl)cccc2Cl)c1C(=O)NCc1cccs1	-9.65%
C=CCn1c(SCC(=O)Nc2cccnc2Cl)nnc1-c1ccc(Cl)cc1	-45.4%
COc1ccccc1C(=O)NNC(=O)c1ccccc1Br	23%
CC(C)=C1C2CCC1C(C(=O)Nc1cc(C)cc(C)c1)C2C(=O)O (centres unmarked)	14%
CCCN(CC(=O)Nc1ccccc1OC)C(=O)c1cccc(S(=O)(=O)Nc2ccc(OC)cc2)c1	-11.4%
O=C(NCCCc1ccccc1)c1ccc(CS(=O)Cc2ccc(Cl)cc2)o1 (centres unmarked)	-74.3%
Cc1ccc2c(c1)c1c3n2CCN(CCC(=O)O)C3CCC1 (centres unmarked)	-3.49%
Cn1cccc1Cc1nnc(SCC(=O)Nc2cccc(F)c2)n1CCc1ccccc1	-20.3%
c1nc(NCC2(N3CCOCC3)CCCCC2)c2ccsc2n1	-73.3%
COC(=O)c1sccc1-n1cccc1C(=O)N1CCOCC1	-44.5%
Cc1cccc(N2CCN(C(=O)CCS(=O)(=O)c3ccc4c(c3)oc(=O)n4C)CC2)c1C	-51.2%
CCOc1ccccc1NC(=O)Nc1ccsc1C(=O)OC	-62%
COc1ccccc1NC(=S)N(Cc1ccccc1)Cc1cccs1	14.9%
[Cl-].[NH3+]CCCn1c(C(=O)c2ccc(Cl)cc2)c2ccc([N+](=O)[O-])cc2[n+]1[O-]	-63.8%
O=C(NCCc1ccccc1)C1CCC(=O)N(CCCN2CCCC2=O)C1 (centres unmarked)	5.82%
CC(Oc1ccc2c(-c3ccccc3)cc(=O)oc2c1)C(=O)N1CCC[C@@H]1C(N)=O (some centres unmarked)	1.14%
Cc1ccc(S(=O)(=O)N(C)CC(=O)OCC(=O)c2c(N)n(C)c(=O)n(C)c2=O)cc1	-47.1%
CNc1cc(C)c(C#N)c2nc3ccccc3n12	-8.75%
O=C(c1csc2c1CCCC2)N1CCN(c2ccccc2)CC1	-14.8%
Cc1oc2c(CN3CCCCC3C)c(O)ccc2c(=O)c1-c1ccccc1 (centres unmarked)	-27.6%
CCn1cc(C(=O)N2CCCC(N3CCN(c4cccc(C(F)(F)F)c4)CC3)C2)cn1 (centres unmarked)	-29.2%

Compound	hERG current change (%, negative = inhibition) at 10uM
CCn1c(-c2c(Cl)c(C)nn2C)n[nH]c1=S	10.9%
COC(=O)c1cccc(Oc2cccc(C(F)(F)F)c2)n1	13%
CN1CCN(CCCNC(=O)c2nnc(Cc3c(F)cccc3Cl)o2)CC1	-3.44%
CC(OC(=O)c1ccc(Br)c(S(=O)(=O)N2CCOCC2)c1)C(=O)NC1CCCCC1C (centres unmarked)	-49.9%
CCC(CC)C(=O)c1c[nH]c(C(=O)NCc2cccnc2)c1	18.6%
O=C(CSc1nc2c(c(C(F)(F)F)n1)CCc1ccccc1-2)NCc1ccccc1	6.56%
CCOC(=O)CC(=O)CSc1nc(-c2cccnc2)ccc1C#N	17.5%
Cc1cccc2cc(C(c3nnnn3Cc3ccccc3)N3CCN(c4ccccc4)CC3)c(=O)[nH]c12 (centres unmarked)	-29.1%
Cc1csc(SCC(=O)NCc2cccc(Cl)c2)n1	-7.05%
CCOC(=O)c1nn(-c2ccc(F)cc2)c(=O)cc1OCC(=O)N1CCN(c2ccccc2)CC1	-15.6%
CCOc1ccc(N(CC(=O)Nc2ccccc2C(=O)N2CCCC2)S(C)(=O)=O)cc1	2.43%
CCCN(C(=O)CSc1nnc(-c2ccoc2C)n1N)C1CCS(=O)(=O)C1 (centres unmarked)	5.3%
Cn1ncc2c(NNC(=O)c3ccccc3Cl)ncnc21	10.1%
O=C(O)C(O)C(O)C(=O)O.O=C(c1ccc(F)cc1)C1CCN(CCn2c(=O)[nH]c3ccccc3c2=O)CC1	-51.8%
O=C(/C=C/c1cccc(F)c1)Nc1cc(S(=O)(=O)N2CCOCC2)ccc1N1CCCC1	-57.7%
CNc1cncc(C(=O)O)c1	7.43%
COc1ccc(OC)c(Nc2nc(-c3ccc(O)c(O)c3)cs2)c1	10.8%
Cc1cc(C)cc(N(CCC#N)C(=O)COC(=O)CCc2c[nH]c3ccccc23)c1	-32.6%
CCOc1ccc2c(c1)nc(C)n2C	11.7%
CCOc1ccc(/C=N/NC(=O)c2csc(C)c2C)c(OCC)c1	6.43%
CCOc1ccccc1C(=O)NCCCCNC(=O)c1ccccc1OCC	-31.4%
Cc1ccc(C(=O)NC(=S)NCCCN2CCOCC2)cc1	-7.43%
Cn1cccc1/C=C1\SC(=S)N(CC(=O)O)C1=O	1.83%

Compound	hERG current change (%, negative = inhibition) at 10uM
Cc1cc(OCC(=O)NCCCn2ccnc2)c2c(C)cc(=O)oc2c1	-22.5%
COc1ccc(Br)cc1C(=O)Nc1cc(C)cc(C)c1	5.21%
CN(C)c1cc(NC(=O)CNC(C)(C)C)c2ccccc2n1.O=C(O)C(=O)O	-24.4%
CC(C)CN1CCC(=O)N(CCSc2ccccc2)CC1	-15.4%
CCN(CC)S(=O)(=O)c1ccc(N2CCOCC2)c(NCC(=O)Nc2ccc(F)cc2)c1	12.3%
Cc1c(C)n(CCCN(C)C)c2ncnc(Nc3ccccc3)c12	-29.3%
CCN(CC)C(=O)CSC1=C(C#N)C(c2ccco2)C(C(=O)OCCOC)=C(C)N1 (centres unmarked)	10.5%
O=C(CCC(=O)N1CCN(c2cccc(Cl)c2)CC1)c1cccs1	-56.8%
CCCCCOc1ccc(NC(=O)C(=O)NCCCn2ccnc2)cc1	2%
COc1ccc(/C=N/NC(=O)c2cc(OC)c(OC)c(OC)c2)cc1CN1CCc2cc(OC)c(OC)cc2C1C (centres unmarked)	-73.4%
COc1ccc(NC(=O)c2cc(S(=O)(=O)NCC3COc4ccccc4O3)ccc2F)cc1 (centres unmarked)	-19.1%
COc1c(F)c(F)c(C(=O)Nc2ccc(N3CCN(Cc4ccccc4)CC3)cc2)c(F)c1F	-14.6%
COc1ccc(CN2CCCC(C(=O)N3CCCCC3)C2)c(OC)c1.O=C(O)C(=O)O (centres unmarked)	-26.7%
CN(C)C(=O)CCC(=O)N1CCCC(N2CCN(c3cccc(C(F)(F)F)c3)CC2)C1 (centres unmarked)	-12.3%
O=C(CSc1nnc(-c2ccco2)n1CC1CCCO1)NC1CCCC1 (centres unmarked)	-4.75%
CCN(CC)CCn1c2c(c(SCC(=O)Nc3cc(C)ccc3C)nc1=O)CCC2	-61%
COc1cc(NC(=S)NCCc2c[nH]c3ccccc23)c(OC)cc1Cl	10.1%
Cc1ccc(N(C(=O)CNC(=O)c2ccco2)C(C(=O)NC2CCCC2)c2cccnc2)c(C)c1 (centres unmarked)	10.1%
CCc1ccc(CNC(=O)c2ccc(OC3CCN(C(C)=O)CC3)c(OC)c2)nc1	8.11%
CC1CCCN(CC(=O)Nc2cc(Cl)ccc2Oc2ccccc2)C1 (centres unmarked)	14.3%
CN(C)CC(O)CN(c1ccccc1)c1ccccc1 (centres unmarked)	-54%
CC(C)C[C@H](NC(=O)c1nc[nH]c1C(=O)NCc1ccc(CNC(=O)OC(C)(C)C)cc1)C(=O)OCc1ccccc1	2.91%
COc1ccc(/C=N/NC(=O)c2ccn[nH]2)cc1COc1ccc(Cl)cc1	2.09%

Compound	hERG current change (%, negative = inhibition) at 10uM
Clc1ccccc1-c1nnc(-c2ccccc2Cl)o1	-2.56%
CN(C(=O)/C=C/c1ccc(F)cc1)C1CCCCC1	-22.6%
N#C/C(=C\c1ccc([N+](=O)[O-])cc1)C(=O)NCCCn1ccnc1	-59.5%
CN(C)CCNc1oc(-c2cccc(Cl)c2)nc1C#N	-36.2%
O=C(CN1CCCCCC1)NC(c1ccccc1)c1ccccc1.O=C(O)C(=O)O	-57.7%
CCc1ccccc1NC(=O)CN(C)S(=O)(=O)c1ccc(-c2ccc(=O)[nH]n2)s1	-74.8%
CCOc1ccc(CCNC(=O)c2ccc(CS(=O)Cc3ccccc3Cl)o2)cc1 (centres unmarked)	-19%
O=C1C2CCCN2C(=O)N1CCN1CCN(CCO)CC1 (centres unmarked)	-5.52%
COC(CNC(=O)c1ccc2c(c1)nc(C)n2-c1cccc(C)c1)OC	0.933%
CCOC(=O)CSc1nnc(CNC(=O)c2ccc(OC)cc2OC)n1C	-18.4%
CCN(CC)CCNC(=S)Nc1ccc2nc(N3CCCC3)cc(C)c2c1	-8.93%
CC(=O)N1CCN(C(=O)c2cccc(S(=O)(=O)N3CCN(c4ccccc4)CC3)c2)CC1	-16.5%
COc1ccc(O[C@H]2C=C[C@@H](c3ccccc3)O[C@@H]2CO/N=C(\C)CCN2CCc3nc(-c4ccccc4)c(-c4ccccc4)cc3C2)cc1	6.94%
COc1cc(C(=O)N2CCN(c3ccccc3F)CC2)ccc1OCC(=O)N1CCOCC1	-60.9%
Cn1c(N2CCN(C(=O)NC34CC5CC(CC(C5)C3)C4)CC2)nc2ccccc21	23.2%
NC(=O)c1ncc(C(F)(F)F)cc1Oc1ccc(C(F)(F)F)cc1	24.9%
O=C(Nc1ccc2oc(-c3cccnc3)nc2c1)c1ccc2c(c1)OCCO2	20.2%
CCOc1ccc(C(=O)NCC(=O)OCc2cc([N+](=O)[O-])cc3c2OCOC3)cc1OCC	-12%
CCCC(=O)NC1CCCc2c1cnn2-c1ccc(C)c(C)c1 (centres unmarked)	-72%
CN1CCN(c2ccc(NC(=O)c3ccc(Br)o3)cc2)CC1	-16.2%
